HSF1 inhib – HSF1 inhibition; activity change, negative = inhibition, % at 7.5 µM (by protocol); AID 2098; hit rate 0.77% among 300,000; NIH3T3-HGL HSE-luciferase, MG132-induced, luminescence 8 h; hits give low values;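 active = more than half of replicate wells show activity change below -50%, luminescence cut by over half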;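 also: luciferase reports HSF-1 transcriptional activity via heat shock element; 0% = median of DMSO wells and -100% = zero luminescence signal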
TWEAK Fn14 block – TWEAK-Fn14 signaling inhibition; inhibition, % at 10 µM; hit rate 2% among 360,000; TWEAK-stimulated Fn14 reporter cells, luciferase luminescence, 8 h; AID 1159606; in the data active = inhibition above about 50%
TROY signal inh – TROY signaling inhibition; inhibition, % at 10 µM; Q293 LMP1-TROYcd NF-kB luciferase reporter, 4 h; hit rate 0.98% among 360,000; AID 1347056;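 active = compounds whose plate-normalised and pattern-corrected inhibition of the luciferase reporter signal at the single screening dose is 50% or more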
HSP90 refold inh – blocks HSP90-mediated luciferase refolding in reticulocyte lysate; Rabbit reticulocyte lysate, luciferase refolding luminescence, 3 h; inhibition, % at 5.6 µM; hit rate 0.91% among 290,000; AID 1789;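 active = inhibition above the screen-wide mean plus 3 SD, computed separately per campaign, cut at about 16% in these data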;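 also: 0% = DMSO wells and 100% = 60 µM geldanamycin wells; inhibitors lower the luminescence because luciferase stays unfolded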
HSF-1 act – increases HSF-1 driven luciferase reporter signal | NIH3T3-HGL HSF-1 luciferase reporter, MG132, 8 h; 100% = twice DMSO control signal | activation, % at 9 µM | hit rate 1.7% among 300,000 | AID 504408;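 active = mean replicate activation of at least 50% with a set share of replicates each reaching 50%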;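 also: 0% = median of the neutral control wells and 100% = twice that signal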
LMP1 NFkB inh – reduces LMP1-driven NF-kappaB luciferase signal | LMP1-induced NF-kappaB luciferase reporter cells, luminescence | inhibition, % at 12.5 µM | hit rate 0.69% among 350,000; in the data active = inhibition above about 41%;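 also: 0% = neutral control wells and 100% = reference inhibitor control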
Numbers without * were called inactive; u = inconclusive; x = not tested or not shown. The list is not random: actives were taken first. Their share in the collection is about 4.7%.

SMILES | HSF1 inhib | TWEAK Fn14 block | TROY signal inh | HSP90 refold inh | HSF-1 act | LMP1 NFkB inh
CCCC(=O)NC(NC(=S)Nc1ccc(N=Nc2ccccc2)cc1)C(Cl)(Cl)Cl (stereo not given) | 23.7 | 75.9* | 15.2 | 5.9 | 49.0 | 23.2
C=CCn1c(COc2ccc(CC)cc2)nnc1SC/C(O)=C(\C#N)c1nc2ccccc2[nH]1 | 32.8 | 11.1 | -1.0 | 3.8 | 80.4* | -14.2
CCOC(=O)C1=CCN(S(=O)(=O)c2ccccc2Br)C1c1ccc(Cl)c(Cl)c1 (stereo not given) | x | -3.5 | 1.0 | x | x | x
Cc1cc(O)c(-c2n[nH]c3c2C(c2cccc(O)c2)N(Cc2cccnc2)C3=O)cc1Cl (stereo not given) | -1.3 | 18.1 | 63.0* | 3.0 | -0.9 | 3.4
CCn1c(=NC(=O)CCS(=O)(=O)c2ccccc2)sc2cccc(OC)c21 | 13.4 | 58.3* | 40.9 | -0.7 | 17.5 | 26.4
O=C(Nc1ccc(Cl)cc1)c1ccc2snnc2c1 | 22.1 | -4.7 | -45.9 | -3.8 | 30.4 | 79.9*
Clc1ccccc1CSc1nnc([C@@H]2CCCN2)o1 | -2.9 | 8.0 | -7.2 | 0.7 | 1.0 | -2.9
Cn1nnnc1Sc1ncnc2scc(-c3ccccc3)c12 | 5.8 | 28.3 | 33.5 | 3.1 | 7.4 | 33.8
CCOc1ccccc1C(=O)NC1CC2CCCC(C1)N2Cc1nnnn1Cc1ccco1 (stereo not given) | 9.5 | -8.2 | -4.1 | 1.6 | 7.3 | 57.2*
O=C(Nc1ccc(F)c(Cl)c1)C1Cc2c(-c3cccc(F)c3)ccnc2O1 (stereo not given) | x | -31.7 | 10.1 | x | x | x
CCOC(=O)Cn1nnc(-c2cccc(OC)c2)n1 | 24.2 | -1.1 | -66.6 | 2.2 | 66.7* | -4.8
Cc1ccc(C(=O)Nc2cccc(-c3cnc4ccccc4n3)c2)cc1 | -61.5* | -23.0 | -14.9 | -0.7 | -66.5 | -10.5
COc1ccc(-c2n(CC(=O)OC3CC(C)CCC3C(C)C)c3ccccc3[n+]2C)cc1 (stereo not given) | -11.7 | 79.6* | 47.8 | -0.1 | -23.0 | 22.8
Cc1ccc(NC(=O)NC(=O)CN2CCN(c3ccc(O)cc3)CC2)c(C)c1 | -65.5* | 32.0 | 20.6 | -6.4 | -73.2 | 5.9
CCc1nc(C)c(C(=O)N2CCCC(C(=O)Nc3cccc(-c4cccc(C)c4)c3)C2)o1 (stereo not given) | 20.1 | -5.1 | -33.1 | 0.0 | 42.6 | 8.4
CCc1nc2ccc(C(=O)Nc3cccc(NS(C)(=O)=O)c3)cn2c1N(C)Cc1nccn1C | x | -4.5 | -4.0 | x | x | x
CSc1nc2ccc(NS(=O)(=O)c3ccc([N+](=O)[O-])cc3)cc2s1 | -89.0* | -10.3 | 17.4 | 1.1 | -91.3 | 1.4
COc1cc(/C=N/NC(=O)COc2cccc(F)c2)ccc1OS(=O)(=O)c1ccc(C)cc1 | -3.3 | 51.2* | 28.5 | 3.9 | 2.4 | 4.2
Cc1cccc(Cc2cccc(C)c2O)c1O | x | 11.7 | -18.0 | x | x | x
Cc1cc(C)cc(Cn2cc(CN3CC(N4CCN(Cc5ccccc5F)CC4)CS3(=O)=O)nn2)c1 (stereo not given) | x | 11.1 | 2.0 | x | x | x
CN(C)/C=N/C1=C(C#N)C(c2ccc(Br)cc2)c2ccc3ccccc3c2O1 (stereo not given) | 9.3 | 33.2 | -11.9 | 16.8* | 3.7 | 11.1
O=C(Nc1ncc(Cc2cccc(Cl)c2Cl)s1)C1CCCO1 (stereo not given) | 25.3 | -30.3 | -77.7 | -5.8 | 57.6* | -34.4
COCC(C)n1c(C)cc(C(=O)COC(=O)c2cccn2C)c1C (stereo not given) | x | 93.5* | 81.8* | x | x | u
CC1C(=O)N(Cc2cn(Cc3ccco3)nn2)CCS(=O)(=O)N1Cc1ccc(-c2ccccc2C(F)(F)F)cc1 (stereo not given) | x | 19.2 | 32.9 | x | x | x
Cn1nnnc1Sc1ncnc2scc(Br)c12 | x | 99.2* | 67.5* | x | x | 26.8
SMILES | HSF1 inhib | TWEAK Fn14 block | TROY signal inh | HSP90 refold inh | HSF-1 act | LMP1 NFkB inh
O=C(Nc1ccc(N=Nc2ccccc2)cc1)c1ccccc1Cl | 31.8 | -8.6 | -53.9 | -3.4 | 72.5* | -29.1
Cc1ccc(-c2csc(NC(=O)c3ccco3)n2)cc1C | 8.5 | 7.0 | -24.3 | -2.3 | 62.4* | -31.5
COc1ccc(-c2nc3c(C)cc(Br)cn3c2Cc2cccc(F)c2)cc1OC | x | -3.2 | -7.9 | x | x | x
O=C(Nc1ccc(C(O)c2ccccc2)cc1)[C@H]1C[C@H](O)[C@@H](CO)O1 (stereo not given in full) | x | 12.2 | 0.3 | x | x | x
O=C(COC(=O)c1cc([N+](=O)[O-])ccc1Cl)NC1CCCC1 | -5.4 | 20.2 | -8.1 | -4.1 | 8.3 | x
OCCc1ccc(NCCc2cccs2)cc1 | x | -9.4 | -28.2 | x | x | x
CC(=O)OC[C@@H]1CN(Cc2ccccc2)C[C@H](n2cnc3c(NC4CCC4)ncnc32)O1 | x | -8.9 | 0.5 | x | x | x
COc1cc(NC(=O)c2sc3ncn(CC(=O)N4CCCCC4C)c(=O)c3c2C)cc(OC)c1OC (stereo not given) | x | 7.3 | 3.7 | x | x | -4.2
CCCCCC(=O)N1C[C@H](O)[C@@H](n2cc(C3CC3)nn2)C[C@@H]1c1ccc(Cl)cc1 | x | 15.5 | -5.4 | x | x | -9.6
Cc1ccccc1/C=C/c1nc2ccccc2c(=O)[nH]1 | 26.7 | 12.2 | -25.6 | -1.4 | 33.5 | -12.4
O=C(/C=C/c1ccc(N2CCCCC2)c([N+](=O)[O-])c1)c1ccc(O)cc1 | 85.8 | 14.4 | 48.7 | -5.0 | 74.8* | -26.3
COCc1cc(=O)oc2cc(NC(=O)c3ccc(C(C)(C)C)cc3)ccc12 | 10.5 | -16.6 | -44.0 | 4.0 | 56.8* | -3.6
COc1ccc(CC(N)c2csc(NC(=O)C(c3ccccc3)c3ccccc3)n2)cc1 (stereo not given) | x | 1.4 | 11.1 | x | x | x
c1ccc(-c2csc(Nc3ccccn3)n2)cc1 | 49.0 | 53.2* | -13.1 | 12.6 | 81.5* | -45.4
COC(=O)/C=C1/N/C(=N\c2nc(C)cc(C)n2)N(c2ccc(C)c(C)c2)C1=O | 55.2 | -1.2 | 5.2 | 0.3 | 90.9* | 8.2
COc1ccc(C(=O)/C(C#N)=N/Nc2ccccc2[N+](=O)[O-])cc1 | -2.3 | 36.5 | 46.3 | -2.3 | 1.3 | 8.2
Cc1ccc(-c2nc3ncccc3o2)cc1NC(=O)c1ccc([N+](=O)[O-])o1 | 91.4 | 5.1 | -1.7 | 1.6 | 139.1* | -29.0
Clc1cccc(-c2cc3nc4c(c(NCc5ccco5)n3n2)CCCC4)c1 | 22.3 | 40.4 | 43.2 | 4.8 | 58.1* | -36.5
CN(C)C(=O)N1CCc2ccc([N+](=O)[O-])cc21 | x | 5.5 | -5.3 | x | x | 4.0
CCCCN(C)C(=O)c1ccc(Nc2nc(C(N)COCc3ccccc3)cs2)nc1 (stereo not given) | x | -15.9 | 11.9 | x | x | x
CC1(C(=O)N2Cc3ccccc3C2)CCN1C(=O)Cc1ccccc1 (stereo not given) | x | 7.8 | -9.4 | x | x | x
O=[N+]([O-])c1cccnc1NCCc1c[nH]c2ccccc12 | 24.0 | -14.2 | -21.4 | -6.1 | 54.3* | -15.9
CCCCn1nnnc1C1(C)CCC(=O)N1CC1CCCCC1 (stereo not given) | x | 2.4 | -10.7 | x | x | x
COc1cc(C(=O)Oc2cccc(Nc3ncnc4ccccc34)c2)cc(OC)c1OC | -1.1 | 99.3* | 78.5* | -3.9 | -5.8 | 34.3
C[C@]12CC[C@@H]3c4ccc(O[C@@H]5O[C@H](C(=O)O)[C@@H](O)[C@H](O)[C@H]5O)cc4CC[C@H]3[C@@H]1C[C@@H](O)[C@@H]2O | -53.9* | 3.7 | -6.7 | x | -64.8 | -6.5
Cc1csc(NC(=O)c2cc3c(s2)-c2ccccc2OC3)n1 | -19.9 | 35.9 | 11.4 | 2.6 | -3.2 | -37.8
